# NPC1 promoter act = activators of NPC1 promoter. Huh7 NPC1 promoter luciferase reporter, 24 h. Potency, µM (series often up to 9.22 µM), for inactives: at the top dose activation, hits mostly activators. actives 2.4% (n = 320,000); further: % of control where 0% means no effect; nearly all actives have a fitted effect of over 60% in size
#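 NPC1 promoter–luciferase Huh7 cells; 24 h compound; luminescence.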
# SMN2 splice up = increases expression of the SMN2 splice variant. actives 2.8% (n = 210,000). HEK293 SMN2-luciferase splicing reporter, luminescence, 30-36 h. AID 1458. Potency, µM (doses to about 46.1 µM), for inactives: at the highest dose activity change, positive = activation, most hits filed as activators; further: % of control where 0% means no effect; nearly all actives have a fitted effect of over 55% in size
#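 HEK293 cells carry an SMN2 minigene-luciferase reporter in which exon 7 inclusion puts luciferase in frame. Cells were seeded at 2000 cells/well, attached for 10-12 hours, then exposed to compounds for 30-36 hours at 37C before ONE-Glo luminescence.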
# Rab9 prom act = activators of Rab9 promoter; Huh7 Rab9 promoter-luciferase reporter, luminescence, 24 h; Potency, µM (series often up to 9.22 µM), for the others: top-dose activation, negative = inhibition, usual class: activators; actives 2.8% (n = 320,000); AID 485297; further: % of control where 0% means no effect; nearly all actives have a fitted effect of over 60% in size
#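 Promoter activation is measured as luciferase luminescence in Huh7 cells stably transfected with a Rab9 promoter–luciferase construct, following 24 h compound exposure at 37 °C and 10 min reagent incubation at ambient temperature.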
# FLuc modulator = counter-screen for miR-21 project: firefly luciferase inhibitors or activators; actives 6.9% (n = 360,000); Potency, µM (doses to about 57.5 µM), inactives show at the top dose activity change, negative = inhibition, actives largely listed as inhibitors; AID 588342; purified FLuc, Km substrates, luminescence inhibition; P08659;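 further: plate controls were vehicle for no effect and reference inhibitor for full effect; nearly all actives have a fitted effect of over 55% in size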
# Target sequence (P08659 whole entry, looked up): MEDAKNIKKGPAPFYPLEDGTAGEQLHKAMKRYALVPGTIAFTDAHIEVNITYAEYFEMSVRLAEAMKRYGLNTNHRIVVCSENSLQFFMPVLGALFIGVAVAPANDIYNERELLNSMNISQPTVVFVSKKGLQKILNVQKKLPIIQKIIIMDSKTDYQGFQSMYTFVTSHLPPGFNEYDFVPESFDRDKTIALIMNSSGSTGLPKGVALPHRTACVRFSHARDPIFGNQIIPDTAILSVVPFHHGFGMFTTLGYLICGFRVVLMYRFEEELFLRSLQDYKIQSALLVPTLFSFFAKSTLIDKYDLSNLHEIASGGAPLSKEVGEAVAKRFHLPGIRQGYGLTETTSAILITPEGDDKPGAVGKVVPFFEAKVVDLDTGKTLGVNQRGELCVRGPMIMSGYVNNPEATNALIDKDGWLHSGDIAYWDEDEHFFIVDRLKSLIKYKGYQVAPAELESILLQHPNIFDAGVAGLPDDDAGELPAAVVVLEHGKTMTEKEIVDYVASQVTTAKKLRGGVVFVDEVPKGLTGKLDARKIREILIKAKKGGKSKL
#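 Purified P. pyralis luciferase, 10 nM final, with Km-level 10 uM D-luciferin and 10 uM ATP in 50 mM Tris acetate pH 7.5, 10 mM Mg acetate, 0.01% Tween-20, 0.05% BSA; 6-point qHTS titration about 60 µM downward; luminescence read.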
# ELG1 DNA repair = blocks ELG1-dependent DNA repair in HEK293T cells. actives 2.3% (n = 330,000). Potency, µM (top dose mostly 46.1 µM), for the others: at the highest dose activity change, negative = inhibition, hits mostly inhibitors. HEK293T ELG1-luciferase reporter, luminescence, 16 h; DNA damage induced by 5-fluorouridine; further: on the % scale 0 is the no-effect control and ±100 the full control effect; nearly all actives have a fitted effect of over 55% in size
#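 In this reporter screen, reduction of luminescence relative to DMSO vehicle indicated activity. Compounds and 5-fluorouridine were added together to 2,000 cells per well, incubated for 16 hr at 37 °C, then developed with ONE-Glo.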
# ELG1 genotoxic = genotoxicity induction in ELG1-luciferase HEK293T cells. HEK293T ELG1-luciferase reporter, luminescence, 16 h. Potency, µM (top dose mostly 46 µM), for inactives: top-dose activity change, positive = activation, hits mostly activators. actives 1.3% (n = 330,000). AID 504466; further: % of control where 0% means no effect; nearly all actives have a fitted effect of over 60% in size
#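 Luminescence read-out: rising ELG1-luciferase signal, reflecting elevated ELG1 protein under genetic stress, flags genotoxic compounds. Cells were treated for 16 hr at 37 °C before ONE-Glo detection.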
# An asterisk follows results filed as active; ? = inconclusive; / = no result given; [ ] = remark or other dose. An excerpt weighted towards active compounds, which were near 9.2% of everything screened. The call rests on the fitted dose curve; in most records, active means well fitted curve in the direction sought with a large enough effect; inconclusive means small, poorly fitted or top-dose-only effect, or another doubt; inactive means no such curve, though single readings can be large; an effect the other way counts as inactive or inconclusive. Potency means the concentration at half of the fitted maximal effect.
SMILES,NPC1 promoter act,SMN2 splice up,Rab9 prom act,FLuc modulator,ELG1 DNA repair,ELG1 genotoxic
CCOc1ccc(OCc2ccc(C(=O)Nc3cccnc3)cc2)cc1,?,/,?,-17%,5%,-3%
CC(=O)Nc1cccc(-n2nnc(SCC(=O)c3ccccc3)n2)c1,2.8µM*,/,3.2µM*,17µM*,?,?
Cc1ccc(C(=O)Nc2nc3ccccc3c(=O)s2)cc1,?,?,1.3µM*,0.76µM*,?,?
C=CC[C@@H](Cc1ccc(F)cc1)C(=O)OC[C@H]1CCCN1C(=O)[C@@H](CC=C)CC(=O)N[C@H](CO)Cc1ccccc1,/,/,/,/,?,-9%
COc1ccc2[nH]c3c(c2c1)CCN1C(=O)C(CC(=O)NCCc2ccccn2)C[C@H](C(=O)N(C(C)C)C(C)C)[C@@]31C (stereo partly specified),/,/,/,/,13%,-2%
Oc1ccccc1C=Nc1ccccc1-c1nc2ccccc2[nH]1,?,32µM*,?,?,?,?
O=C(c1cc2c(s1)CCCCC2)N1CCN(c2ncccn2)CC1,8%,2%,10%,-2%[2.3 µM],19%,2%
CCOc1ccc(-c2ccc(CO)o2)cc1N,/,/,/,15µM*,/,/
COc1ccc([N+](=O)[O-])cc1Nc1ncnc2ccccc12,-7%,-25%,-1%,9%,0%,-1%
OCCN1CCN(CC(O)COc2ccc(-c3ccccc3)cc2)CC1 (stereo unspecified),15%,-8%,26%,?,?,?
O=C(CSc1nnc(NC(=O)c2ccco2)s1)NC1CCCCC1,1%,8%,4%,19µM*,8%,6%
CCN(CC)c1nc(-c2ccc(C(C)(C)C)cc2)nc2ccccc12,/,?,/,5.4µM*,/,/
O=C(Nc1ccc2oc(-c3ccc4ccccc4c3)nc2c1)c1ccc(Cl)c(Cl)c1,/,3%,/,-7%,/,/
O=S(=O)(Nc1cccc(-c2ccc(N3CCCCCC3)nn2)c1)c1ccccc1Cl,19%,/,29%,8.5µM*,23%,4%
CCCCC(NC(=O)Cc1c(C)c2cc3c4c(oc3cc2oc1=O)CCCC4)C(=O)O (stereo unspecified),-1%,/,6%,19µM*,20%,2%
O=C(COC(=O)c1ccccc1F)NC(=O)NC1CCCC1,0%,/,-7%,-16%,0%,3%
Cc1cc(C)c(S(=O)(=O)/N=C2\C=C(Nc3ccc(C(=O)O)cc3)C(=O)c3ccccc32)c(C)c1,-28%,/,-37%,?,3.3µM*,-34%
CCCn1cc(CN2CCC(Oc3ccc(C(=O)N4CCCC4)cc3)CC2)c(C)n1,-19%,/,-5%,1%,-1%,-1%
CC(C)(C)c1ccc(OCc2cc(=O)n3c4c(sc3n2)CCCC4)cc1,/,-5%,/,-2%,/,/
COc1cccc(NC(=O)c2c(F)cccc2F)c1,27%,/,?,?,?,10µM*
Oc1ccc(C=Nc2ccccc2-c2nc3ccccc3[nH]2)c(O)c1,?,14µM*,?,4.8µM*,?,?
Cc1nc2nc(SCC(=O)C(C)(C)C)[nH]c2cc1Br,3%,-5%,-2%,-13%,28%,5%
Cc1c2oc3c(C)ccc(C(=O)N[C@@H]4C(=O)N[C@H](C(C)C)C(=O)N5CCC[C@H]5C(=O)N(C)CC(=O)N(C)[C@@H](C(C)C)C(=O)O[C@@H]4C)c3nc-2c(C(=O)N[C@@H]2C(=O)N[C@H](C(C)C)C(=O)N3CCC[C@H]3C(=O)N(C)CC(=O)N(C)[C@@H](C(C)C)C(=O)O[C@@H]2C)c(N)c1=O,/,-87%,/,/,/,/
CCCC(=O)Nc1nc(CC(=O)OCC)cs1,0%,3%,6%,1%,10%,0%
CN(C)c1ccc(/C=N\NC(=O)c2ccc(Cn3cc(Cl)cn3)cc2)cc1,0%,-13%,2%,12µM*,?,-3%
SMILES,NPC1 promoter act,SMN2 splice up,Rab9 prom act,FLuc modulator,ELG1 DNA repair,ELG1 genotoxic
COc1cccc(F)c1C(C[N+](=O)[O-])c1c(N)n(C)c(=O)n(C)c1=O (stereo unspecified),-26%,/,-54%,4%,18µM*,-13%
O=C(COC(=O)c1nc(Cl)ccc1Cl)NC1CCCCC1,-3%,/,-1%,0%,10%,1%
Cc1cccn2c(=O)c3cc(C#N)c(=NC(=O)c4ccncc4)n(CCCOC(C)C)c3nc12,0%,-8%,-5%,4%,12µM*,0%
CCCCc1ccc(NC(=O)CSc2nc3ccccc3nc2N2CCOCC2)cc1,/,-2%,/,-8%,/,/
COC(=O)c1nnn(-c2cccc(C)c2)c1N,/,10%,/,1%,/,/
COc1ccc(/C=C/C(=O)NC(=S)N2CCN(c3ccccc3OC)CC2)cc1,4µM*,/,?,?,?,18%
O=C(O)CCCC(=O)Nc1ccc(N2CCCC2)cc1,4%,-12%,6%,15µM*,10%,1%
O=C(COc1ccccc1)Nc1ccc(C(=O)OCc2cc(=O)n3nc(C4CC4)sc3n2)cc1,/,/,/,0%,/,/
Cn1c(=O)c2c(-c3ccc(Br)cc3)n(CCc3ccccc3)cc2n(C)c1=O,/,7%,/,-13%,/,/
CC(C)(CO)CNC(=O)CCc1nnc(CCCc2ccccc2)o1,-1%,/,12%,-15%,?,4%
O=C(N/N=C/c1ccc(-c2ccc(S(=O)(=O)Nc3ncccn3)cc2)o1)c1cc2ccccc2cc1O,0%,?,1%,21µM*,-8%,-11%
Fc1ccccc1NC(=S)NCCc1cccc(Cl)c1,?,/,?,24µM*,?,16%
CC(=O)Nc1ccc(NS(=O)(=O)c2ccccc2)c2ccccc12,-6%,/,-2%,-1%,8%,-9%
CCC(C(=O)NCc1ccccc1)n1ncn2c(cc3occc32)c1=O (stereo unspecified),/,-8%,/,4%,/,/
CC(/C=C/C=C(C)/C=C/C(=O)O)=C\C=C\C=C(C)\C=C\C=C(C)\C=C\C(=O)O,/,16%,/,/,/,/
CCOc1cc(-c2ccc(OC(=O)c3ccc(C)cc3)c(OC)c2)cc(=O)c2c(C)oc(C)c12,/,/,/,-10%,/,/
Cc1nc(-c2ccc(NC(=O)C3CC3)cc2)cs1,2.5µM*,/,2.8µM*,11µM*,?,21µM*
O=C(CCc1nnc(C2(c3ccc(Cl)cc3)CCC2)o1)N1CCCC1,?,/,?,17µM*,?,?
CCc1cc(=O)oc2c(CNCc3c(F)cccc3Cl)c(O)ccc12,2%,/,1%,0%,?,0%
